Compound activity (PubChem BioAssay)
MEKK2mut PB1 HTS – signal of MEK5 binding to mutant human MEKK2 PB1 domain; actives 0.35% (n = 290,000); AID 1530; percent response, % at 10 µM; bead flow cytometry, Alexa488-MEK5 binding to MEKK2 mutant; in the data active = percent response above about 24%, passing the limit was not always enough
MEKK2wt PB1 HTS – raises or lowers MEK5 binding to wildtype human MEKK2 PB1 domain; Q9Y2U5; binding response (% of control), % at 10 µM; AID 1531; bead flow cytometry, Alexa488-MEK5 binding to MEKK2 WT; actives lie on both sides; actives 1.1% (n = 290,000); in the data active = binding response below about 67% or above about 130%
MEKK3 PB1 HTS – modulators (inhibitors or enhancers) of MEK5 binding to human MEKK3 PB1 domain. actives 1.4% (n = 290,000). AID 1529. Q99759. bead-based flow cytometry, Alexa488-MEK5 binding to MEKK3; actives lie on both sides; 0 = blocked by unlabeled MEK5, 100 = vehicle. binding response (% of control), % at 10 µM;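 active = binding response more than 3 SD above or below the average of its plate-row segment, actives on both sides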;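 note: Alexa488 bead fluorescence after subtracting the streptavidin-only scavenger bead signal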
GRK2 aptamer HTS – inhibitors of human GRK2 displacing RNA aptamer | actives 0.59% (n = 330,000) | bead flow cytometry, FAM-aptamer displacement from GRK2 | P25098 | inhibition of aptamer binding, % at 10 µM;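 active = inhibition of aptamer binding above 40%, roughly 3 SD of noise, on plates passing a quality check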;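 note: median bead fluorescence of bound FAM aptamer so fluorescent compounds give negative values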
Target sequence (P25098 whole entry, looked up): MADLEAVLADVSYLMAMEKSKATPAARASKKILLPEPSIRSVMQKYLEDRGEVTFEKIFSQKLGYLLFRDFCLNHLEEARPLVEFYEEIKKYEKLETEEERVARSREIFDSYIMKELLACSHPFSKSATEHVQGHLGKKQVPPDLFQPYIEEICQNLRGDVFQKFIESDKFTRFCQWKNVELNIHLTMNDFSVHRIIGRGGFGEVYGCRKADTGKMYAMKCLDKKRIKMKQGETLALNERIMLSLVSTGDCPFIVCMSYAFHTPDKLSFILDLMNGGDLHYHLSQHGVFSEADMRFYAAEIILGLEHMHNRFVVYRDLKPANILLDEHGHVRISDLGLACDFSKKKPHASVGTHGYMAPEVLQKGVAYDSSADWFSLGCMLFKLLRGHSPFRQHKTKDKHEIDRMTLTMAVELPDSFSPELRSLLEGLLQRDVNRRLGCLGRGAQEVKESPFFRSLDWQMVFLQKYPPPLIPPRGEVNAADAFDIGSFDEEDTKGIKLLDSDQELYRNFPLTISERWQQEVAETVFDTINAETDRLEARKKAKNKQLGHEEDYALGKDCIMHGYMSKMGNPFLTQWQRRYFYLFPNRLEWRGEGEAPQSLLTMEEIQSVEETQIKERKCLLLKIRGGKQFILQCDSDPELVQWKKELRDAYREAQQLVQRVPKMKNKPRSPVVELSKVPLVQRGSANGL
MEKK2wt confirm – raises or lowers MEK5 binding to wildtype human MEKK2, retest; shares compounds with MEKK3 PB1 HTS; bead flow cytometry, Alexa488-MEK5 binding to MEKK2 WT; actives lie on both sides; binding response (% of control), % at 10 µM; actives 2.4% (n = 5,900); AID 1892; in the data active = binding response below about 16% or above about 210%; inactive = in between
MEKK2mut confirm – signal of MEK5 binding to mutant human MEKK2, retest; shares compounds with MEKK3 PB1 HTS; bead flow cytometry, Alexa488-MEK5 binding to MEKK2 mutant; percent response, % at 10 µM; actives 2% (n = 5,900); AID 1893; in the data active = percent response mostly above about 71%, no sharp cut-off; inactive = mostly below about 38%;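 note: higher means compound restores mutant binding toward wildtype level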
MEKK3-MEK5 inh – MEKK3-MEK5 PB1 inhibition, single concentration confirmation; shares compounds with MEKK3 PB1 HTS; bead flow cytometry, Alexa488-MEK5 binding to MEKK3; hits give low values; AID 1894; binding response (% of control), % at 10 µM; actives 1.8% (n = 5,900);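 active = binding response below 72% of control, or above a set upper limit, though filed actives all read lower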;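 note: lower values mean stronger disruption of MEK5 binding to MEKK3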
Hits are given with their value; n = inactive; x = not tested or not shown; + = active, no number; [ ] = remark or other dose. The list is not random: actives were taken first. Their share in the collection is about 2.5%.

SMILES	MEKK2mut PB1 HTS	MEKK2wt PB1 HTS	MEKK3 PB1 HTS	GRK2 aptamer HTS	MEKK2wt confirm	MEKK2mut confirm	MEKK3-MEK5 inh
CCCN(C(=O)c1c(-c2ccccc2)noc1C)c1c(N)n(Cc2ccccc2)c(=O)[nH]c1=O	x	x	x	n	x	x	x
CSc1ccc(CN(C)C(=O)C23CC4CC(CC(Cl)(C4)C2)C3)cc1	n	n	n	n	x	x	x
C#CCOCCOCCOCCNc1nc(N2CCN(C(=O)[C@H]([C@@H](C)CC)n3cc([C@@H](N)CC(C)C)nn3)CC2)nc(N2CCN(C(=O)[C@H](Cc3cc4ccccc4[nH]3)n3cc([C@@H](N)C(C)CC)nn3)CC2)n1 (stereo partly drawn)	37	184	n	x	227	90	n
CCn1ccnc1CN(C)Cc1cn(-c2ccc(C)cc2)nc1-c1cccc(C)c1	n	138	n	n	n	n	n
O=C(/C=C/c1ccccc1Cl)N(Cc1ccccc1)C1CCS(=O)(=O)C1 (stereo not drawn)	n	n	138.0	n	n	n	n
COC1CCCN(Cc2c(C(=O)N3CCN(C4CCCCC4)CC3)nc3ccccn23)C1 (stereo not drawn)	n	n	n	n	x	x	x
COc1cccc(NC(=O)CSc2nc3c(sc4ccccc43)c(=O)n2CCN(C)C)c1	n	147	n	n	n	n	n
Cc1cc(N2CCN(c3ccccc3)CC2)nc(NCc2ccccc2)n1	n	168.0	n	n	n	n	n
CCOC(=O)c1cc(S(=O)(=O)NC2CCC(C)CC2)cn1C (stereo not drawn)	n	n	n	n	x	x	x
CC1CCCN(c2nc3c(c(=O)[nH]c(=O)n3C)n2CCSc2nc3ccccc3o2)C1 (stereo not drawn)	n	n	82.0[inhibitor]	n	n	n	n
CCC(=O)N1CCc2cc(Br)cc(S(=O)(=O)NCCN3CCCCC3CC)c21 (stereo not drawn)	n	n	57[inhibitor]	n	n	n	n
O=C(CSc1nc2ccccc2s1)Nc1ccc2c(c1)OCO2	n	n	158	n	n	n	n
COc1cc(C(=O)Nc2ccc3c(c2)C(=O)c2ccccc2C3=O)cc(OC)c1OC	n	n	n	n	x	x	x
CCN1CCc2nc(NC(=O)Cc3ccc4c(c3)OCCO4)sc2C1	n	140	n	n	n	n	n
CCN(CC)CCOC(=O)c1ccc(NC(=O)c2cn(-c3ccccc3)nc2-c2cccs2)cc1	n	153.0	n	x	250.0	92.0	n
CC(=O)c1cccc(S(=O)(=O)NC2CCSc3ccccc32)c1 (stereo not drawn)	n	n	n	n	x	x	x
Cc1ccc(C2=NN(CC(=O)NCc3cccnc3)C(=O)CC2)cc1	n	n	140	n	n	n	n
CC(=O)NS(=O)(=O)c1ccc(NC(=O)/C=C/c2cn(-c3ccccc3)nc2-c2ccccc2)cc1	n	n	n	n	x	x	x
COc1ccc(OC)c(NC(=O)CN2C(=O)NC(C)(c3ccc4c(c3)OCCO4)C2=O)c1 (stereo not drawn)	x	x	x	n	x	x	x
COc1ccc(CCNCc2cc3ccc(C)cc3[nH]c2=O)cc1OC	n	n	n	n	x	x	x
NCCc1c(-c2ccccc2)n(-c2ccccc2)c2ccccc12	62.0	197.0	n	x	n	n	n
CCCC12CN3CCN(CC(C3)/C1=N\NC(=O)c1ccccc1N)C2	n	n	154	n	n	n	n
O=C(COc1ccc(S(=O)(=O)N2CCCC2)cc1Cl)NCc1cccnc1	n	n	n	n	x	x	x
CN(C)CCCNC(=O)c1ccc(-c2nc(-c3ccc(Cl)cc3)cs2)cc1	n	252	n	n	n	n	n
O=C(O)C1=C[C@@H](c2csc3ccccc23)C[C@@H](OCc2ccc(CO)cc2)O1	n	n	n	n	x	x	x
SMILES	MEKK2mut PB1 HTS	MEKK2wt PB1 HTS	MEKK3 PB1 HTS	GRK2 aptamer HTS	MEKK2wt confirm	MEKK2mut confirm	MEKK3-MEK5 inh
CCC(C)n1c(SCc2ccccc2)nc2ccsc2c1=O (stereo not drawn)	n	n	151	n	n	n	n
COc1ccc(N(CC(=O)N/N=C/c2ccccc2F)S(=O)(=O)c2ccccc2)cc1	n	n	n	n	x	x	x
C=C(C)[C@@H]1CC=C(CN2CCC(N3CCC(C(=O)N4CCCC4)CC3)CC2)CC1	n	142	n	n	n	n	n
Cc1cccc(C)c1NC(=O)CNC(=O)c1cccc(S(=O)(=O)NCc2cccs2)c1	x	x	x	n	x	x	x
Cc1ccc(S(=O)(=O)n2ccc3c(OCCOCCNCc4ccc(F)cc4)cccc32)cc1	54	225	n	n	n	n	n
CCc1cccc(C)c1NC(=S)NCc1ccc2c(c1)cc(C)n2C	n	72[inhibitor]	n	n	n	n	n
O=C(CNc1cc(S(=O)(=O)N2CCOCC2)ccc1NCC1CCCO1)Nc1ccc(C(F)(F)F)cc1 (stereo not drawn)	x	x	x	n	x	x	x
COc1ccc(C(=O)Nc2cc(OC)ccc2OC)cc1	x	x	x	n	x	x	x
COc1cccc(/C=C2\Oc3cc(OCC(=O)N4CCC[C@H]4C(=O)O)ccc3C2=O)c1	n	n	n	n	x	x	x
O=c1[nH]c2ccccc2nc1/C=C/c1ccc(O)cc1	n	n	n	x	x	x	x
O=C(NCCCO)c1ccc(CSc2nc3ccccc3c(=O)[nH]2)cc1	n	n	128	n	n	n	n
CN(C)S(=O)(=O)c1cccc(NC(=O)CSc2nc3ccccc3n2-c2ccccc2)c1	n	n	153.0	n	n	n	n
COc1ccccc1N1CCN(/N=C/c2ccc([N+](=O)[O-])cc2)CC1	n	n	n	n	x	x	x
CCc1nnc(NS(=O)(=O)c2ccc(N=Cc3c(C)[nH]n(-c4ccc(C)c(C)c4)c3=O)cc2)s1	n	n	160	n	n	n	n
Fc1cccc2sc(Nc3nc4c(F)cccc4s3)nc12	n	n	n	n	x	x	x
COC(=O)NC1(C(=O)O)CCCC1	n	n	n	n	x	x	x
N#CCCSc1ccccc1NC(=O)c1cc(=O)c2ccccc2o1	n	n	n	n	x	x	x
Cc1ccc(-c2nc(NCCN3CCOCC3)c3ccccc3n2)cc1	n	n	72.0[inhibitor]	n	n	n	n
Cn1ncc(C(=O)N=S(C)(=O)c2ccccc2)c1[N+](=O)[O-] (stereo not drawn)	n	n	n	n	x	x	x
CCCCCc1cc(=O)oc2c(C(CCN3CCN(c4ccccc4)CC3)c3ccc4c(c3)OCO4)c(OC)cc(OC)c12 (stereo not drawn)	n	n	n	n	x	x	x
O=C(Nc1ccc(S(=O)(=O)Nc2ccccc2F)cc1)N1CCCCC1	n	n	n	n	x	x	x
COC(=O)c1c(NC(NC(C)=O)C(Cl)(Cl)Cl)sc2c1CCCC2 (stereo not drawn)	n	n	n	n	x	x	x
COc1ccc2c(c1)CCc1cnc(N)nc1-2	n	n	n	n	x	x	x
COCCCNCCOCCSc1ccc(Cl)cc1	n	n	n	n	x	x	x
CC(C(=O)NCCN1C(=O)S/C(=C\c2cccs2)C1=O)N1C(=O)c2ccccc2C1=O (stereo not drawn)	n	n	146	n	n	n	n
CN1CCS/C1=C/C=C1/SC(=S)N(Cc2ccccc2)C1=O	n	n	n	n	x	x	x
O=C(CSc1nc2ccccc2s1)Nc1cc(S(=O)(=O)N2CCOCC2)ccc1Cl	n	n	129	n	n	n	n
C#CCOCCOCCOCCNc1nc(N2CCN(C(=O)C(Cc3cc4ccccc4[nH]3)n3cc(C(N)C(C)CC)nn3)CC2)nc(N2CCN(C(=O)C(Cc3cc4ccccc4[nH]3)n3cc(C(N)C(C)CC)nn3)CC2)n1 (stereo not drawn)	105	254	n	x	254	107	n
C#CCOCCOCCOCCNc1nc(N2CCN(C(=O)C(Cc3ccc(O)cc3)n3cc(C(N)CC(C)C)nn3)CC2)nc(N2CCN(C(=O)C(Cc3cc4ccccc4[nH]3)n3cc(C(N)C(C)CC)nn3)CC2)n1 (stereo not drawn)	118	239	n	n	237	89	n
